According to the supplement of paper PMC10849652:
Targets with a hit are over-represented here; the source holds about 7,900 in all. About 0.6% of all pairs of compound and target were hits. Unmarked numbers belong to inactive results.

How the values were obtained:
Assay in all cases: log2 fold change, soluble protein after heating vs DMSO (PISA); higher = thermal stabilisation; K562 cells, 10 uM, 30 min; active = over 0.2 and 3.5 SD of the protein, either way, in both replicates (recomputed)
erlotinib = compound: C#Cc1cccc(Nc2ncnc3cc(OCCOC)c(OCCOC)cc23)c1 [erlotinib]
Procedure, shortened: (§1)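 Soluble protein was defined as the supernatant after 21,000xg for 90 min. It came from K562 cells at 2×10^6 cells/mL given 10 μM compound for 30 min, heated in aliquots for 3 min across 48°C-58°C, pooled, and extracted in PBS with 0.5% NP-40 at 4°C, and was quantified by TMTpro 16plex LC-MS/MS with equalised channel sums. Thermal stability against control samples, from duplicates, is reported as log2 fold change.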

[1] = compound: C/C(=N\NC(=O)C1=CC(=CC=C1)S(=O)(=O)N2CCOCC2)/C3=C(C=CC(=C3)Cl)O
Procedure, shortened: as §1

[2] = compound: C1=CC(=C(C=C1Cl)C2=NC3=NC=CN=C3C(=N2)NC4=CC=NC=C4)F
Procedure, shortened: as §1

[3] = compound: C1=CC(=CC=C1C2=NC3=C(N2)C=C(C=C3)C(=O)N)OC4=CC=C(C=C4)Cl
Procedure, shortened: as §1

[4] = compound: C1=CC2=C(C=CC(=C2)/C=C\3/C(=O)NC(=NCC4=CC=CS4)S3)N=C1
Procedure, shortened: as §1

[5] = compound: C1=CC2=NC=CN=C2C=C1/C=C/3\C(=O)NC(=O)S3
Procedure, shortened: as §1

[6] = compound: C1=CC=C(C=C1)C2=NC(=C(N2)C3=CC=NC=C3)C4=CC(=C(C=C4)Cl)O
Procedure, shortened: as §1

[7] = compound: C1=CC=C2C(=C1)C3=NNC4=CC=CC(=C43)C2=O
Procedure, shortened: as §1

[8] = compound: C1CCN(C1)C(=O)NC2=CC=CC(=C2)NC3=NC=C(C(=N3)NCCC4=CN=CN4)Br
Procedure, shortened: as §1

[9] = compound: C1CN(CCC1(CC2=CC=C(C=C2)Cl)N)C3=NC=NC4=C3C=CN4
Procedure, shortened: as §1

IRAK-1-4 Inhibitor I = compound: C1COCCN1CCN2C3=CC=CC=C3N=C2NC(=O)C4=CC(=CC=C4)[N+](=O)[O-] [IRAK-1-4 Inhibitor I]
Procedure, shortened: as §1

ibrutinib = compound: C=CC(=O)N1CCC[C@@H](n2nc(-c3ccc(Oc4ccccc4)cc3)c3c(N)ncnc32)C1 [ibrutinib]
Procedure, shortened: as §1

[10] = compound: CC(=O)c1cnc2ccc(-c3cc(Cl)c(O)c(Cl)c3)nc2c1N[C@H]1CC[C@H](CN(C)C)CC1
Procedure, shortened: as §1

ralimetinib = compound: CC(C)(C)Cn1c(N)nc2ccc(-c3[nH]c(C(C)(C)C)nc3-c3ccc(F)cc3)nc21 [ralimetinib]
Procedure, shortened: as §1

[11] = compound: CC(C)(O)CC(=O)NCCn1ccc2ncnc(Nc3ccc(Oc4cccc(C(F)(F)F)c4)c(Cl)c3)c21
Procedure, shortened: as §1

[12] = compound: CC(C)C1=C2N=C(C=C(N2N=C1)NCC3=CC=CC=C3)NCCCCCCN
Procedure, shortened: as §1

[13] = compound: CC(C)C[C@@H](C=O)NC(=O)[C@H](CC(C)C)NC(=O)[C@H](CC(C)C)NC(=O)OCc1ccccc1
Procedure, shortened: as §1

pinometostat = compound: CC(C)N(C[C@H]1O[C@@H](n2cnc3c(N)ncnc32)[C@H](O)[C@@H]1O)[C@H]1C[C@@H](CCc2nc3cc(C(C)(C)C)ccc3[nH]2)C1 [pinometostat]
Procedure, shortened: as §1

[14] = compound: CC1=C(C(CC(=O)N1)C2=CC=C(C=C2)C(F)(F)F)C(=O)NC3=C(C=C4C(=C3)C=NN4)F
Procedure, shortened: as §1

[15] = compound: CC1=C(C2=C(C=C1)C(=O)C3=CC=CC=C3N2CCCN)C
Procedure, shortened: as §1

Sequence of UniProt P11717 (P11717 whole entry, looked up): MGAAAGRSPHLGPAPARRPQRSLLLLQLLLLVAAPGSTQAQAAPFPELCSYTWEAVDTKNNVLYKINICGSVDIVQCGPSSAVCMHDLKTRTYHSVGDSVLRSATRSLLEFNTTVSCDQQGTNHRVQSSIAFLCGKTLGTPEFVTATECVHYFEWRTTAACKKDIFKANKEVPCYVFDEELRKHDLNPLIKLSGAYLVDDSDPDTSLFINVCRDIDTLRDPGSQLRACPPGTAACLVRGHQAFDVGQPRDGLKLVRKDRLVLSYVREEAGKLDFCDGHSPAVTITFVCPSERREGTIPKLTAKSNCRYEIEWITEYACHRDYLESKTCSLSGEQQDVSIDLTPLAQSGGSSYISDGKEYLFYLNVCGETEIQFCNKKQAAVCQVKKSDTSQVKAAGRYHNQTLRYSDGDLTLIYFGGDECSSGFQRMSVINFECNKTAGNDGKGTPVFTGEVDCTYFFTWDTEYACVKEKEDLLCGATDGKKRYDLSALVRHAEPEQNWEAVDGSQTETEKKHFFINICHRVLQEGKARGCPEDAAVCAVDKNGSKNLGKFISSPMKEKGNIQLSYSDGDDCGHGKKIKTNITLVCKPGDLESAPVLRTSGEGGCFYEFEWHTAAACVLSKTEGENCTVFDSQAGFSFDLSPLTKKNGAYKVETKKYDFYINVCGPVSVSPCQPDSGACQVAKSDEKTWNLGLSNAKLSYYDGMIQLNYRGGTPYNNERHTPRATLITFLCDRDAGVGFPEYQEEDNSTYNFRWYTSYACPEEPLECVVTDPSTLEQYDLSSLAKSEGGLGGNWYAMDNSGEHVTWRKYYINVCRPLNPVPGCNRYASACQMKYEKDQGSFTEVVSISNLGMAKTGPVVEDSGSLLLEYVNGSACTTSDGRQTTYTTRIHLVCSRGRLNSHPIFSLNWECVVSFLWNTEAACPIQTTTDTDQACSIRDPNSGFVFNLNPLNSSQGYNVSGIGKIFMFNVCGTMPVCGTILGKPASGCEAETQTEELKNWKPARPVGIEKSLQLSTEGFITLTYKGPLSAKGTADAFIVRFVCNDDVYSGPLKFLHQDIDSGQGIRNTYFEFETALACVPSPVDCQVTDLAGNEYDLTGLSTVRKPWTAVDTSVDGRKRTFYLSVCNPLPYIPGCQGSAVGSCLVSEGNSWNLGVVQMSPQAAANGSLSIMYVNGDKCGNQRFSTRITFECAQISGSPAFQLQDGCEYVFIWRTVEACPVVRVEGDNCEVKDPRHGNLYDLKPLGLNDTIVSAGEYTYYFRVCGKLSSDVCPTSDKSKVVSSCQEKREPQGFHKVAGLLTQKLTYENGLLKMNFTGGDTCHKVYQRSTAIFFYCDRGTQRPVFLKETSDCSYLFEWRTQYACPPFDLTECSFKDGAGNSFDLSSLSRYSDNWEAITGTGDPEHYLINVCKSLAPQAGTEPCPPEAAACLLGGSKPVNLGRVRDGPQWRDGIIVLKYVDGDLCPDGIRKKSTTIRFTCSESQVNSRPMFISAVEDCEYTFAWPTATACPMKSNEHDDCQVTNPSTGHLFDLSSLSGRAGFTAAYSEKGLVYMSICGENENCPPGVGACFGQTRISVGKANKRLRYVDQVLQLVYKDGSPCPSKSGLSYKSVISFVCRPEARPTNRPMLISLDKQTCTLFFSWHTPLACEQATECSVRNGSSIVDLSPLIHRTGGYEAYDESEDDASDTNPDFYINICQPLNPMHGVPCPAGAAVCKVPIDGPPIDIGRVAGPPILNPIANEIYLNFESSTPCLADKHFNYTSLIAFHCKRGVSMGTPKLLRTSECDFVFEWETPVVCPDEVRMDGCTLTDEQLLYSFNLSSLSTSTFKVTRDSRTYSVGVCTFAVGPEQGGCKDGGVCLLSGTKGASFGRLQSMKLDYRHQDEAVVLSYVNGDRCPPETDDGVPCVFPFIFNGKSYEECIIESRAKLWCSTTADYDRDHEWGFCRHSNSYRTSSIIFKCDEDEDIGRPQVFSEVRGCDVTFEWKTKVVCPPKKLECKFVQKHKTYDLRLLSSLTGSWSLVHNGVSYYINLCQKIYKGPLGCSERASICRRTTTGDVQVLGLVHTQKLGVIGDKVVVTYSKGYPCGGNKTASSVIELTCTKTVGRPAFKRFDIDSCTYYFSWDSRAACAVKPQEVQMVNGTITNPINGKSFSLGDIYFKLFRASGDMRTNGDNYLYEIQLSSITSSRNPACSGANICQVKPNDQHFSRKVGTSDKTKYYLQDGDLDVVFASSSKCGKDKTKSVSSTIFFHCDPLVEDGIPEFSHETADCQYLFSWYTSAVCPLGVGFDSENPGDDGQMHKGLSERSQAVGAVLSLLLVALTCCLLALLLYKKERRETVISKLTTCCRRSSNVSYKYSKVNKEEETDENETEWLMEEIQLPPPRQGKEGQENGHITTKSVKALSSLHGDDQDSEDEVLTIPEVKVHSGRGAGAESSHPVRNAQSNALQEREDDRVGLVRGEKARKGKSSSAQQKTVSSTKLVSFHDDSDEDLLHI
Sequence of UniProt Q8WWC4 (Q8WWC4 whole entry, looked up): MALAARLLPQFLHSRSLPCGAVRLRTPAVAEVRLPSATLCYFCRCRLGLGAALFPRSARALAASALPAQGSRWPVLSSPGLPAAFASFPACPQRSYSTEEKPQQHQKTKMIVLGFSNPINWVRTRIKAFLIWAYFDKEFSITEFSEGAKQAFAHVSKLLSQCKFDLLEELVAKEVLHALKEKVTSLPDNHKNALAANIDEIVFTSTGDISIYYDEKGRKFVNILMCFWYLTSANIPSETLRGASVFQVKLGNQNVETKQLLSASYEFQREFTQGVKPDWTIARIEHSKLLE
Sequence of UniProt P01130 (P01130 whole entry, looked up): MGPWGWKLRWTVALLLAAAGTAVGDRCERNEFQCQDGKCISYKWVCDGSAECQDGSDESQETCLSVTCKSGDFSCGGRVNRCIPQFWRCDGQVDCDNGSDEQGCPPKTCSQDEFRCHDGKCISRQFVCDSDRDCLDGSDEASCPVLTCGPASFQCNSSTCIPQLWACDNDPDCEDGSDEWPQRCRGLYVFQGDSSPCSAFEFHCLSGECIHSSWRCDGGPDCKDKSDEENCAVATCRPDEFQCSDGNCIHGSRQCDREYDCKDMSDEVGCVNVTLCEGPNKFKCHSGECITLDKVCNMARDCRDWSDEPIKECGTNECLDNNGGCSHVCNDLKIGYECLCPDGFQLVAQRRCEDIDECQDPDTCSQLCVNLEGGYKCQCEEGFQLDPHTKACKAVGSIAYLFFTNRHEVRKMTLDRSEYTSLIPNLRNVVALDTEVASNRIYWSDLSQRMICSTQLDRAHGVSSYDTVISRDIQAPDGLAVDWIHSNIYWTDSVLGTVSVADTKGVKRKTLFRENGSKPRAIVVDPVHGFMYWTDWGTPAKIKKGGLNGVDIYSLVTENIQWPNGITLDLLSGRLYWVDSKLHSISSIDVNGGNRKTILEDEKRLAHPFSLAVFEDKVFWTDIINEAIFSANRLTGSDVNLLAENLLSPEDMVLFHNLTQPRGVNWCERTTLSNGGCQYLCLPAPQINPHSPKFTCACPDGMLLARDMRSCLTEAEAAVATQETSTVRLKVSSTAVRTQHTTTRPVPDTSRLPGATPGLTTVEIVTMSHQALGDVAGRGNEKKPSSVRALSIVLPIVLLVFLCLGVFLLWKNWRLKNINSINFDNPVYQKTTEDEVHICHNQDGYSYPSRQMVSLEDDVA
Sequence of UniProt P29966 (P29966 whole entry, looked up): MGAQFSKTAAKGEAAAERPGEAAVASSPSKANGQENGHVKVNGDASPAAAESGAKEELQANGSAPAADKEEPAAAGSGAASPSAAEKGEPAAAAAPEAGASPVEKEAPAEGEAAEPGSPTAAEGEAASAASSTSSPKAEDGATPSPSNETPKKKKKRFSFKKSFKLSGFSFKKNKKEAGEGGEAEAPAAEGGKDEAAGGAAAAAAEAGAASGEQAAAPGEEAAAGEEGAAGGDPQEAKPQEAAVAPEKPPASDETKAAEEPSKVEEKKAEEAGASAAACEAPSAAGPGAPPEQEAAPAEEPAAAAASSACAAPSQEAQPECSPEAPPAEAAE
Sequence of UniProt Q9UI26 (Q9UI26 whole entry, looked up): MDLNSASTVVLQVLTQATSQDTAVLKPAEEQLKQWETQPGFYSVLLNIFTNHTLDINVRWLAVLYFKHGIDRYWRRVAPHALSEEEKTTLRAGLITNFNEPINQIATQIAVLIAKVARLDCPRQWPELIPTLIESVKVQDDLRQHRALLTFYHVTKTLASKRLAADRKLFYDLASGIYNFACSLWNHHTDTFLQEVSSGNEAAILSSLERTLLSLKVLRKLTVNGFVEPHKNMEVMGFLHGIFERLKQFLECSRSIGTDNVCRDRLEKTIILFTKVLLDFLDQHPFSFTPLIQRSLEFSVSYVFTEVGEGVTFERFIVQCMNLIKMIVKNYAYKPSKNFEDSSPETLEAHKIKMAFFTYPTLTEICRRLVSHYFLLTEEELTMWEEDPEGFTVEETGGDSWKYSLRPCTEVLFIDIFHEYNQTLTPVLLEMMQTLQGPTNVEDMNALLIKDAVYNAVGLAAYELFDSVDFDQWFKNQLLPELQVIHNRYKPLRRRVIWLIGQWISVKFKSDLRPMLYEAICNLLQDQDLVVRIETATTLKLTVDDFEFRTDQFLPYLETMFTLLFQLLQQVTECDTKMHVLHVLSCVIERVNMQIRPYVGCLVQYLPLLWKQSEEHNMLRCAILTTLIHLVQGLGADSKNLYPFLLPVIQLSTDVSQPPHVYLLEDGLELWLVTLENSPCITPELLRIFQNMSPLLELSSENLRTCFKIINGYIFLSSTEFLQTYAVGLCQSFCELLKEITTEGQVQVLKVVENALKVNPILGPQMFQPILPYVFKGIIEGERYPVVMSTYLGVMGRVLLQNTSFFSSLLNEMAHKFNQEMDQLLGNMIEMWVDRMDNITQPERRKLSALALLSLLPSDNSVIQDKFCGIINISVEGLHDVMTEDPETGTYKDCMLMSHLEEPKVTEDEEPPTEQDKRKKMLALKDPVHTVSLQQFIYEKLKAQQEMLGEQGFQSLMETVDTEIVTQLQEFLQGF

Target | log2 fold change (erlotinib) | log2 fold change [1] | log2 fold change [2] | log2 fold change [3] | log2 fold change [4] | log2 fold change [5] | log2 fold change [6] | log2 fold change [7] | log2 fold change [8] | log2 fold change [9] | log2 fold change (IRAK-1-4 Inhibitor I) | log2 fold change (ibrutinib) | log2 fold change [10] | log2 fold change (ralimetinib) | log2 fold change [11] | log2 fold change [12] | log2 fold change [13] | log2 fold change (pinometostat) | log2 fold change [14] | log2 fold change [15]
KPNA6 (UniProt O60684) | 0.077 | 0.108 | -0.068 | -0.075 | 0.013 | 0.059 | 0.015 | -0.119 | 0.017 | -0.07 | -0.046 | -0.032 | -0.04 | 0.077 | -0.047 | -0.239 | 0.087 | 0.087 | 0.04 | -0.15
MAP2K3 isoform 3 (UniProt P46734) | -0.011 | 0.05 | 0.002 | 0.009 | 0.036 | 0.017 | 0.046 | -0.057 | 0.016 | -0.006 | 0.012 | 0.032 | -0.457 (active) | 0.02 | 0.059 | -0.035 | -0.022 | -0.012 | 0.064 | -0.032
IPO11 isoform 2 (UniProt Q9UI26) | -0.063 | 0.066 | 0.074 | 0.013 | 0.016 | 0.038 | 0.011 | -0.023 | 0.001 | -0.009 | 0.011 | -0.014 | 0.039 | -0.016 | -0.095 | 0.018 | -0.039 | -0.035 | 0.002 | -0.018
LDLR (UniProt P01130) | -0.035 | 0.003 | -0.04 | 0.03 | -0.018 | 0.025 | 0.011 | -0.113 | 0.025 | 0.051 | 0.03 | -0.015 | -0.106 | -0.025 | 0.072 | -0.009 | 0.171 | -0.011 | 0.019 | -0.058
KHDC4 (UniProt Q7Z7F0) | -0.005 | 0.14 | 0.009 | -0.058 | 0.089 | 0.084 | 0.074 | -0.041 | -0.042 | 0.025 | 0.034 | 0.025 | 0.003 | 0.012 | -0.201 | -0.009 | 0.015 | -0.001 | 0.008 | 0.021
LPCAT3 (UniProt Q6P1A2) | -0.062 | 0.028 | 0.032 | 0.07 | 0.152 | 0.071 | 0.211 | 0.014 | 0.059 | 0.002 | 0.014 | -0.034 | 0.099 | 0.009 | 0.148 | -0.65 (active) | -0.004 | 0.083 | -0.004 | 0.03
MAIP1 (UniProt Q8WWC4) | -0.02 | 0.006 | -0.012 | 0.002 | 0.02 | 0.042 | 0.066 | 0.037 | -0.024 | 0.012 | 0 | -0.014 | -0.004 | -0.028 | 0.09 | -0.201 | -0.026 | -0.042 | -0.011 | 0.052
IGF2R (UniProt P11717) | -0.052 | 0 | 0 | 0.025 | -0.012 | 0.003 | 0.009 | -0.021 | 0.002 | 0.012 | -0.002 | 0.013 | 0.016 | -0.038 | -0.007 | -0.218 (active) | -0.009 | 0.005 | 0.029 | -0.071
MARCKS (UniProt P29966) | -0.033 | -0.032 | 0.061 | 0.045 | -0.026 | 0.048 | 0.119 | 0.025 | 0.01 | 0.118 | -0.077 | 0.071 | 0.014 | 0.025 | -0.099 | 0.039 | 0.134 | -0.109 | 0.031 | 0.002
